PNC inhibitor: High Content Assay for Compounds that inhibit the Assembly of the Perinucleolar Compartment; hit rate 3.1% among 140,000; activity change (PNC), negative = inhibition, % at 10 µM; PC3M PTB-GFP, PNC prevalence imaging, 16 h; hits give low values;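 active = readout at or below -70, meaning at least 70% loss of cells showing the perinucleolar compartment, a nuclear body marking cancer cells; inconclusive = readout between -30 and a set limit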;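 note: plate controls were DMSO wells for no effect and camptothecin positive control wells for full effect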
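PC3M cells stably expressing PTB-GFP, 750–1000 cells/well, treated 16 h at 37 °C with compound (23 nl of library stock), in duplicate. After paraformaldehyde fixation and Hoechst stain, imaged at 20x; PNC prevalence scored by image analysis.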
HTT aggregate: qHTS Multiplex Assay to Identify Dual Action Probes in a Cell Model of Huntington: Aggregate Formation (GFP) | hit rate 1.1% among 220,000 | Potency, µM (top dose mostly 46.1 µM), for the others: at the highest dose activity change, negative = inhibition, usual class: inhibitors | PC12 HttQ103-GFP aggregates, Acumen cytometry, 40 h | AID 1688, 2009; note: potency is the fitted concentration of half-maximal effect; % is set by controls: 0 for no effect and ±100 for the full control effect; nearly all actives have a fitted effect of over 60% in size
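Using laser scanning cytometry, GFP-positive aggregates were counted after lysis of PC12 cells induced with 100 nM tebufenozide to express HTT exon 1 Q103–GFP. Compounds were tested in titration.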
HTT ATP protect: qHTS Multiplex Assay to Identify Dual Action Probes in a Cell Model of Huntington: Cytoprotection (ATP) | PC12 HTT-Q103 induced, cytoprotection, ATP luminescence, 40 h | Potency, µM (highest dose often 56.4 µM), for the others: cytoprotection (ATP increase), usual class: activators | hit rate 0.14% among 230,000 | AID 1471, 2008; note: potency is the fitted concentration of half-maximal effect; % of control where 0% means no effect; nearly all actives have a fitted effect of over 45% in size
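Cells were plated at 1500 per well in phenol red-free DMEM with 5% equine and 5% calf serum. Tebufenozide (100 nM final) and compounds were added, then ATPlite reagent, and luminescence was read.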
* = called active by the depositor; ? = inconclusive; nt = no result given; [ ] = dose if it differs, or a comment. Only a selection was taken, and hits are over-represented in it overall. Unless noted, calls come from the whole dose curve; as a rule, active = well fitted curve in the direction sought with a large enough effect; inconclusive = small, poorly fitted or top-dose-only effect, or another doubt; inactive = no such curve, though single readings can be large; an effect the other way counts as inactive or inconclusive.

SMILES | PNC inhibitor | HTT aggregate | HTT ATP protect
O=C(COC(=O)c1ccc2c(=O)n3c(nc2c1)CCC3)NC1CCS(=O)(=O)C1 (configuration not stated) | nt | 0.0063µM* | -24%
Cc1cc(C)cc(N(CC(=O)NCC2CCCO2)C(=O)CCC(=O)Nc2cc(C)on2)c1 (configuration not stated) | -82* | -11% | -26%
CC1=C(C(=O)OCc2ccc3c(c2)OCO3)C(c2ccc(O)c([N+](=O)[O-])c2)NC(=O)N1 (configuration not stated) | nt | 7.1µM* | nt
COc1ccc(OCc2nn3c(-c4ccccn4)nnc3s2)cc1 | ? | 8% | -20%
CCS(=O)(=O)NCCNc1ccc([N+](=O)[O-])cc1 | nt | -11% | 4%[10 µM]
S=C(c1nc2ccccc2[nH]1)N1CCOCC1 | ? | -3% | 0%[1.9 µM]
CCN(CC)C(=O)NC1CC2CCCC(C1)N2Cc1ccccc1 (configuration not stated) | -92* | -5% | -5%[10 µM]
Cc1cc(C(=O)COC(=O)c2ccc(O)cc2)c(C)n1CC1COc2ccccc2O1 (configuration not stated) | -81* | 17% | 2%[10 µM]
O=C(CC(=O)NC1CCCCC1)N/N=C/c1cccc2ccccc12 | -86* | -7% | 8%[10 µM]
Cc1ccc(NNC(=O)c2ccno2)c(C)c1 | nt | 10%[9.22 µM] | 2%[10 µM]
CCSc1nnc(NC(=O)C2CC=CCC2C(=O)O)s1 (configuration not stated) | 14 | -5% | 1%
O=C(/C=N/O)Nc1cccnc1 | -100* | -6% | 29%[10 µM]
COCCN(C(=O)Cn1nnc2ccccc21)C(C(=O)NC1CCCCC1)c1ccc(OC)cc1OC (configuration not stated) | -19 | 13% | -8%[10 µM]
COc1ccc(S(=O)(=O)N(CCCN2CCOCC2)Cc2ccc(OC)c(OC)c2)cc1 | -28 | -6% | -15%
Cc1ccc(CN2CCN(CC3CC4C=CC3C4)CC2)cc1 (configuration not stated) | ? | 3.2µM* | -8%
Cc1ccc(C)c(NC(=O)CCC(=O)N/N=C/c2cc([N+](=O)[O-])ccc2O)c1 | nt | -9%[9.22 µM] | 16%[10 µM]
CCOC(=O)N1CCN(c2c(F)cc3[nH]c(=S)[nH]c3c2Br)CC1 | 28 | -17% | 34%
COCC(C)NCc1cccc(C)c1 (configuration not stated) | 41 | -1% | -6%
O=[N+]([O-])c1ccc(O)c(-c2nc(-c3ccccc3)c(-c3cccs3)[nH]2)c1 | -29 | 7.9µM* | -57%
CN(C)c1ccc(NC(=O)CSc2nc3ccccc3c(=O)n2C2CCCCC2)cc1 | -9 | -1% | -7%
CC(C)(C)NC(=O)c1cccnc1Sc1ccccc1 | nt | 6% | -12%
CCn1c(SCC(=O)NC2CCS(=O)(=O)C2)nnc1-c1ccccc1 (configuration not stated) | nt | 10% | -18%
O=C(CSc1nnc(-c2ccncc2)n1Cc1ccco1)OC1CCCCC1 | ? | 4% | -5%
CC(C)(C)c1ccc(C(=O)Nc2ccccc2NC(=O)c2ccco2)cc1 | 56 | -20% | 8%[1.9 µM]
O=C(CSCc1ccccc1)N1CCN(Cc2ccc3c(c2)OCO3)CC1 | -14 | -12% | -14%[10 µM]
SMILES | PNC inhibitor | HTT aggregate | HTT ATP protect
COc1ccccc1-c1ccc(SCc2ccc([N+](=O)[O-])cc2)nn1 | nt | 1% | 4%
Cn1nc(C(F)(F)F)c(C#N)c1N1CCN(c2ccccn2)CC1 | nt | -27% | -11%
Cc1ccc(S(=O)(=O)NC2(C(F)(F)F)NC(=O)N(C)C2=O)cc1 (configuration not stated) | -87* | 9% | -8%[0.074 µM]
Cc1cc(=O)c2ccccc2n1Cc1ccccc1 | nt | 18%[9.22 µM] | 15%[10 µM]
O=C(/C=C/c1ccc(Br)o1)Nc1nccs1 | nt | 5% | 0%[10 µM]
N#Cc1c(NC(=O)Cn2c(=O)oc3ccccc32)oc(-c2ccccc2)c1-c1ccccc1 | 28 | 20µM* | 9%
CCOc1ccc(C(=O)N2CCN(c3cccc(C)c3C)CC2)cc1 | ? | ? | 18%[10 µM]
Cc1sc2nc(CN(CCc3ccccc3)C(=O)c3ccco3)[nH]c(=O)c2c1C | 6 | -6% | -6%
COc1ccc(N/N=C(\C#N)C(N)=O)cc1 | ? | -12% | 0%[10 µM]
CC(C)(C)c1ccc(C(=O)N/N=C2\C3CN4CCN(C3)CC2(c2ccccc2)C4)cc1 | 44 | -11% | 8%[10 µM]
Cc1oc(=O)c(NC(=O)c2ccc(Cl)cc2)cc1C(=O)c1ccccc1 | -25 | ? | ?
CC(=O)c1ccc(NC(=O)c2cccs2)cc1 | -111* | 10%[9.22 µM] | -41%
Cc1nn(-c2ccccc2)c(C)c1C(=O)OCC(=O)c1c(N)n(CC(C)C)c(=O)n(C)c1=O | 12 | 5µM* | -15%[10 µM]
CC1(CCc2ccccc2)NC(=O)N(Cc2nnc(-c3ccccc3Br)o2)C1=O (configuration not stated) | -22 | 5% | 15%[10 µM]
CCOC(=O)C1=C(c2cccc(Oc3ccccc3)c2)NC(=S)NC1C (configuration not stated) | 3 | 11µM* | -9%
COc1cc(NS(=O)(=O)c2ccc(NC(=O)c3ccco3)cc2)nc(OC)n1 | -82* | -4% | 7%[10 µM]

Assay outcomes from PubChem.
